High-throughput results: PubChem, National Center for Advancing Translational Sciences (NCATS)
Sm TGR inh: qHTS Assay for the Inhibitors of Schistosoma Mansoni Peroxiredoxins. Schistosoma mansoni thioredoxin glutathione reductase (TGR), Q962Y6. purified TGR, DTNB reduction, TNB absorbance 405 nm. Potency, µM (highest dose often 114 µM), for inactives: at the highest dose activity change, negative = inhibition, usual class: inhibitors. actives 3% (n = 360,000). AID 485364, 2010; note: % is set by controls: 0 for no effect and ±100 for the full control effect; nearly all actives have a fitted effect of over 60% in size
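TGR 20 nM + NADPH 100 uM (dispensed conc.), cpd preinc 15 min RT; start with NADPH (500 uM addition) then DTNB (15 mM addition). Kinetic TNB absorbance, 405 nm filter. Four-parameter Hill fit across titration.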
AmpC detergent: qHTS Inhibitors of AmpC Beta-Lactamase (assay with detergent). P00811. AID 485294, 2010. AmpC hydrolysis of nitrocefin, absorbance 480 nm, 0.01% Triton. Potency, µM (doses to about 114 µM), without a hit: at the highest dose activity change, negative = inhibition, most hits filed as inhibitors. actives 0.041% (n = 370,000);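 note: 0% = no-compound wells and -100% = no-enzyme wells; nearly all actives have a fitted effect of over 25% in size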
Target sequence (P00811 whole entry, looked up): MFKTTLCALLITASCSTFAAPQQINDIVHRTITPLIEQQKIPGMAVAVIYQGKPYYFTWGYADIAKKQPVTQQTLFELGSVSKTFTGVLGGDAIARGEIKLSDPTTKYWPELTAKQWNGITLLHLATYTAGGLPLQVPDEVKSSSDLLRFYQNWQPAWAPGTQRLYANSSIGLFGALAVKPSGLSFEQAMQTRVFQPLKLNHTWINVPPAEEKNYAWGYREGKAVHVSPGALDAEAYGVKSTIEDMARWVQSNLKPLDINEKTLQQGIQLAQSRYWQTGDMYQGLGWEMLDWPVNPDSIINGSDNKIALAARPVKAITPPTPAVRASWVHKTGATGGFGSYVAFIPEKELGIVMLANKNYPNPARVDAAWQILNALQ
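20 mM phosphate pH 7.0 + 0.01% (detergent screen) or 0.0001% Triton X-100; 5.3 nM AmpC reagent; cpd preinc 15 min RT; nitrocefin (800 uM stock) to start; A480 q20 s × 4 min; Activity was normalised to no-enzyme and no-compound control wells.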
Pf growth 96h: Primary qHTS for delayed death inhibitors of the malarial parasite plastid, 96 hour incubation; P. falciparum luciferase reporter growth, 96 h; Potency, µM (highest dose often 28.7 µM), without a hit: at the top dose activity change, negative = inhibition, most hits filed as inhibitors; actives 6.9% (n = 320,000); AID 504834, 2011; note: % is set by controls: 0 for no effect and ±100 for the full control effect
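Erythrocytes infected with luciferase-expressing P. falciparum were dispensed at 2% hematocrit and 0.05% parasitemia (final), then incubated with compounds 96 hours at 37 C in 5% CO2. Luminescence after detection reagent addition reported growth.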
AmpC inh no detg: qHTS Inhibitors of AmpC Beta-Lactamase (assay without detergent); AmpC nitrocefin hydrolysis, absorbance 480 nm, 0.0001% Triton; Potency, µM (titrated, usually from 57.1 µM), inactives show top-dose activity change, negative = inhibition, usual class: inhibitors; actives 0.52% (n = 330,000); AID 485341, 2010;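 note: plate controls were no compound for no effect and no enzyme for full effect; nearly all actives have a fitted effect of over 20% in size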
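AmpC (5.3 nM in the dispensed reagent) in 20 mM phosphate pH 7.0 with 0.01% (detergent screen) or 0.0001% Triton X-100 was preincubated with compounds for 15 min at room temperature. Nitrocefin was then added from an 800 uM solution, and hydrolysis was followed at 480 nm.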
SARS PLP yeast: qHTS of Yeast-based Assay for SARS-CoV PLP; S. cerevisiae expressing SARS-CoV PLpro, growth rescue; Potency, µM (series often up to 32.9 µM), for inactives: at the highest dose activity, positive = growth rescue, most hits filed as activators; AID 485353, 2010; actives 0.19% (n = 330,000); calls by dose curve; note: 0% is about no effect; nearly all actives have a fitted effect of over 55% in size
Pf growth 48h: Primary qHTS for delayed death inhibitors of the malarial parasite plastid, 48 hour incubation; P. falciparum luciferase growth in erythrocytes, 48 h; actives 5.9% (n = 310,000); Potency, µM (top dose mostly 28.7 µM), inactives show at the top dose activity change, negative = inhibition, usual class: inhibitors; AID 504832, 2011; note: % is set by controls: 0 for no effect and ±100 for the full control effect
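Growth was read as firefly luciferase luminescence after a 48 h, 37 C, 5% CO2 exposure of compounds to reporter-bearing P. falciparum cultures (0.1% parasitemia, 2% hematocrit final) in Albumax-supplemented RPMI 1640.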
* hit, by the source's call; [ ] = dose if it differs, or a comment. Shown are actives, neighbours in structure and some others; about 12% of the full set was active somewhere. Unless noted, calls come from the whole dose curve; as a rule, active = well fitted curve in the direction sought with a large enough effect; inconclusive = small, poorly fitted or top-dose-only effect, or another doubt; inactive = no such curve, though single readings can be large; an effect the other way counts as inactive or inconclusive. Potency is the fitted concentration of half-maximal effect.

For Cc1cc(C)nc(SCc2nnc(SCC(=O)N3CCOCC3)o2)n1 the results were Sm TGR inh 3%, AmpC detergent -14%, Pf growth 96h 7.4µM*, AmpC inh no detg 2%, SARS PLP yeast -1% and Pf growth 48h 29%.
Screening N#C/C(=C\c1ccc(OCc2ccccc2)cc1)C(N)=O returned Sm TGR inh 2%, AmpC detergent 3%, Pf growth 96h 6%, AmpC inh no detg -9%, SARS PLP yeast -9% and Pf growth 48h 106%.
For Cc1ccc(S(=O)(=O)N2CCCCC2)cc1NC(=O)CCOc1ccccc1 the results were Sm TGR inh -4%, AmpC detergent -6%, Pf growth 96h inconclusive, AmpC inh no detg -29%, SARS PLP yeast inconclusive and Pf growth 48h -24%.
COc1ccc(NC(=S)NC(=O)c2ccc(Br)o2)cc1 was read as Sm TGR inh 8.9µM*, AmpC detergent -5%, Pf growth 96h 23%, AmpC inh no detg -6%[2.29 µM], SARS PLP yeast -1% and Pf growth 48h 0%.
For CCNc1ccc(S(=O)(=O)NCCN(C)C)cc1[N+](=O)[O-] the results were Sm TGR inh 0%, AmpC detergent 0%, Pf growth 96h 12%, AmpC inh no detg -14%, SARS PLP yeast 6% and Pf growth 48h 5%.
Screening Cc1cc(C)nc(SCC(=O)N/N=C/c2cccn2-c2cccc(C(F)(F)F)c2)n1 returned Sm TGR inh -32%, AmpC detergent inconclusive, Pf growth 96h 13µM*, AmpC inh no detg 65%, SARS PLP yeast 0% and Pf growth 48h 9.3µM*.
Screening CCNS(=O)(=O)c1ccc(CCC(=O)NCc2ccccc2)cc1 returned Sm TGR inh -8%, AmpC detergent -1%, Pf growth 96h 16%, AmpC inh no detg -4%[2.29 µM], SARS PLP yeast 1% and Pf growth 48h -28%[5.75 µM].
For O=C(c1cc(-c2ccco2)nc2ccccc12)N1CCN(Cc2ccccc2)CC1 the results were Sm TGR inh 14µM*, AmpC detergent 5%, Pf growth 96h 41%, AmpC inh no detg 27%, SARS PLP yeast -2% and Pf growth 48h -27%.
CCOC(=O)Nc1ccc2c(c1)N(C(=O)CCN1CCN3CCCC3C1)c1ccccc1CC2 (centres undefined) was read as Sm TGR inh -15%, AmpC detergent -3%, Pf growth 96h 15µM*, AmpC inh no detg 63%, SARS PLP yeast -5% and Pf growth 48h -28%.
O=C(CCCn1c(SCC(=O)c2ccc(O)c(O)c2)nc2ccccc2c1=O)NCC1CCCO1 (centres undefined) was read as Sm TGR inh 0%, AmpC detergent 2%, Pf growth 96h inconclusive, AmpC inh no detg -20%, SARS PLP yeast -1% and Pf growth 48h 9.3µM*.
Screening CC(=O)OCCNc1cc(Sc2nc3ccccc3[nH]2)c2nonc2c1[N+](=O)[O-] returned Sm TGR inh 0.32µM*, AmpC detergent -7%, Pf growth 96h inconclusive, AmpC inh no detg -12%, SARS PLP yeast -15% and Pf growth 48h inconclusive.
Screening COc1ccccc1N=Cc1c(C)[nH]n(-c2ccc(C)cc2C)c1=O returned Sm TGR inh 40µM*, AmpC detergent -2%, Pf growth 96h 15%, AmpC inh no detg 175%, SARS PLP yeast -1% and Pf growth 48h 5%.
For CCCCc1ccc(-n2nc3ccc(NC(=O)c4cc5ccccc5o4)cc3n2)cc1 the results were Sm TGR inh 4% and AmpC detergent 13%.
For COc1ccc(CNC(=O)NCc2ccc(OC)c(OC)c2)cc1OC the results were Sm TGR inh -32%, AmpC detergent inconclusive, Pf growth 96h 30%, AmpC inh no detg -16%, SARS PLP yeast -4% and Pf growth 48h -3%.
CC1(OC(=O)C2CCCC2)C(=O)C=C2C=C(c3ccsc3)OC=C2C1=O (centres undefined) was read as Sm TGR inh 45µM*, AmpC detergent -7%, Pf growth 96h 63%, AmpC inh no detg -17%, SARS PLP yeast 0% and Pf growth 48h 42%.
